From PubChem BioAssay
Active and inactive are the calls of the source.

test: FRG1 promoter luciferase signal modulators, primary screen, FRG1 inhibition for FSHD, cell-based, C2C12 myotubes, firefly/Renilla luciferase, luminescence (AID 1084); settings: higher = more signal, called active from +8 up or from −8 down

Row | SMILES | z-score
1 | C=CCNC(=O)[C@@H]1[C@H]2C(=O)O[C@H](c3ccccc3)[C@H](c3ccccc3)N2[C@H](c2ccc(O)cc2)[C@@]12C(=O)Nc1ccc(C#CC3=CCCCC3)cc12 | -0.231 (inactive)
2 | Cc1cccc([C@H]2C[C@H]3C(Br)=C[C@@]2(CO)C(=O)[C@]32CO2)c1 | 1.46 (inactive)
3 | COCCOC(=O)N1C(=O)[C@@]2(c3cc(C#CCCO)ccc31)[C@H](C(=O)N1CCN(c3ncccn3)CC1)[C@H]1C(=O)O[C@H](c3ccccc3)[C@H](c3ccccc3)N1[C@@H]2c1ccc(OCCO)cc1 | -0.31 (inactive)
4 | COC(=O)[C@H](Cc1ccccc1)N1CC(C)(OC)O[C@@H](Cc2ccccc2)[C@H]1/C=C/C1CC1 (stereo not given in full) | -0.218 (inactive)
5 | CCOC(=O)C1=CCC(c2ccncc2)N(S(=O)(=O)c2ccc(C)cc2)C1 (stereo not given) | -1.41 (inactive)
6 | COC(=O)[C@@]1(Cc2ccc(F)cc2)[C@H]2c3cc(C(=O)N4CCCC4)n(Cc4ccc(C(F)(F)F)nc4)c3C[C@H]2CN1C(=O)c1ccccc1 | 2 (inactive)
7 | COCCOC(=O)N1C(=O)[C@@]2(c3cc(C#CCNC(N)=O)ccc31)[C@H](c1ccccc1OCCO)N1[C@H](c3ccccc3)[C@H](c3ccccc3)OC(=O)[C@H]1[C@@H]2C(=O)N1CCCCCCC1 | 0.515 (inactive)
8 | CCCCC(=C=CC[C@@H](O)c1ccccc1OCCO)C[C@@H](O)c1ccccn1 | -1.14 (inactive)
9 | O=C(NCC(F)(F)F)[C@@H]1c2ccccc2C(=O)N(Cc2cc(C(F)(F)F)cc(C(F)(F)F)c2)[C@H]1c1ccc(CO)cc1 | -0.884 (inactive)
10 | CC(CO)N1C(=O)[C@@H]2[C@H]3C(=O)OCC=C[C@H]3OC23C=CCN(c2ccc4ccccc4c2)C(=O)[C@@H]13 (stereo not given in full) | 0.621 (inactive)

test: binders of probe aFST on microarray, primary screen, stem cell growth factor project, biochemical, small-molecule microarray, fluorescence 635/667 (AID 1086); settings: higher = more signal;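 note: score merges 667 nm fluorescence with signal-to-noise of each printed compound spot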

Row | SMILES | composite z-score
11 | C[C@@]1([C@@H](NS(=O)(=O)c2cccc3cccnc23)c2ccc(-c3ccccc3)cc2)C[C@H]1C1CCCCC1 | -0.244
12 | O=C1O[C@H](c2ccccc2)[C@H](c2ccccc2)N2[C@H]1[C@@H](C(=O)N1CCN(c3ncccn3)CC1)[C@]1(C(=O)Nc3ccc(C#CC4(O)CCCCCC4)cc31)[C@H]2c1ccc(O)cc1 | 0.0718
13 | C=CCC(OC(C)=O)[C@@H]1[C@@H](N(Cc2ccc(-c3ccccc3)cc2)C(=O)Cc2ccc(OC)cc2)c2cc(OCCCO)ccc2N1C(=O)c1ccc2ccccc2c1 (stereo not given in full) | 0.544
14 | O=C(NC1CC1)[C@@H]1c2ccccc2C(=O)N(C2CCCCC2)[C@H]1c1ccc(CO)cc1 | 0.575
15 | COC(=O)[C@@]1(Cc2ccccc2)[C@H]2c3cc(C(=O)N(C)C)n(Cc4nc5ccccc5[nH]4)c3C[C@H]2CN1C(=O)c1ccccc1 | 1.37
16 | C=CCOC(=O)[C@@H]1[C@H]2C(=O)O[C@H](c3ccccc3)[C@H](c3ccccc3)N2[C@H](c2ccc(OCCOC(=O)[C@@H]3C[C@@H]4C(=O)N[C@@H](CC(C)C)C(=O)N4[C@@H]3c3ccc(O)cc3)cc2)[C@@]12C(=O)Nc1ccc(I)cc12 | 0.4
17 | COCCOC(=O)N1C(=O)[C@@]2(c3cc(C#CCNC(N)=O)ccc31)[C@H](C(N)=O)[C@H]1C(=O)O[C@H](c3ccccc3)[C@H](c3ccccc3)N1[C@@H]2c1ccc(O)cc1 | 0.0377
18 | C=CCNC(=O)[C@H]1[C@@H]2C(=O)O[C@@H](c3ccccc3)[C@@H](c3ccccc3)N2[C@@H](c2ccc(OCCO)cc2)[C@]12C(=O)Nc1ccc(C#Cc3ccc(OC)cc3)cc12 | 0.624
19 | CN1C(=O)C2C=CC(C(O)c3ccc(I)cc3)N(N(c3ccccc3)c3ccccc3)C2C1=O (stereo not given) | 0.428
20 | Cc1ccc(S[C@]2(C(=O)NCc3ccccc3)CC(=O)N(Cc3ccccc3Cl)[C@@H]2c2ccc(CO)cc2)cc1 | -0.603
21 | C[C@]1(C(=O)O)c2ccccc2C(=O)N(Cc2cc(C(F)(F)F)cc(C(F)(F)F)c2)[C@H]1c1ccc(CO)cc1 | 0.192
22 | COC(=O)C(CC#Cc1ccc2c(c1)[C@]1(C(=O)N2)[C@H](C(N)=O)[C@H]2C(=O)O[C@H](c3ccccc3)[C@H](c3ccccc3)N2[C@@H]1c1ccccc1OCCO)C(=O)OC | -0.275
23 | COC(=O)[C@@]1(Cc2ccc(F)cc2)[C@H]2c3cc(C(=O)N(C)C)n(Cc4ccc(C(F)(F)F)nc4)c3C[C@H]2CN1C(=O)c1ccccc1 | 1.97
24 | CCN1C(=O)C2CC(=O)C3C(CN(S(=O)(=O)c4ccc(C)cc4)C3c3ccc(C)cc3)C2C1=O (stereo not given) | 0.292
25 | C=C[C@H](OC)[C@@H](O)c1ccc(OC)c(O)c1 | -1
26 | CCCCCN1CC=CC23O[C@@H]4/C=C\CCCOC(=O)C4[C@H]2C(=O)N(CCCCCO)[C@@H]3C1=O (stereo not given in full) | -0.841
27 | CC(C)C[C@H]1NC(=O)CNC(=O)[C@@]23C(=O)N[C@@H](Cc4ccccc4)C2[C@H](C)[C@@]2(C)O[C@H]2C3/C=C/C/C=C\CNC1=O (stereo not given in full) | 0.136
28 | C=CCNC(=O)[C@@H]1[C@H]2C(=O)O[C@H](c3ccccc3)[C@H](c3ccccc3)N2[C@H](c2ccc(OCCO)cc2)[C@@]12C(=O)Nc1ccc(C#CCNC(N)=O)cc12 | 0.675

Row | SMILES | composite z-score
29 | CC(C)[Si](C#Cc1ccccc1)(O[C@H](c1ccccc1)c1cn(Cc2ccccc2)nn1)C(C)C | 0.0643
30 | C=C(C(=O)CC[C@@H](OC(=O)c1cccnc1)c1cccc(OCCO)c1)C(C)C | 0.267
31 | CCCCN1CC=CC23O[C@@H]4/C=C\CCC(C)OC(=O)C4[C@H]2C(=O)N(CCO)[C@@H]3C1=O (stereo not given in full) | -0.14
32 | O=C/C=C/c1ccc(-c2ccccc2)cc1 | -0.0543
33 | COc1cc(CO)cc(I)c1O[C@H]1C=C(C(=O)NCCO)C[C@@H](N(CCN2CCOCC2)C(=O)C2CCCO2)[C@@H]1O (stereo not given in full) | 0.0496
34 | CC(C)C[C@@H]1NC(=O)[C@H]2C[C@@H](C(=O)O)[C@@H](c3cccc(OCCO)c3)N2C1=O | 0.108
35 | COc1cc(Cc2cc3c(c(CCc4ccccc4)n2)[Si](C(C)C)(C(C)C)O[C@H]3c2ccccc2)cc(OC)c1OC | -0.273
36 | C=CCNC(=O)[C@@H]1[C@H]2C(=O)O[C@H](c3ccccc3)[C@H](c3ccccc3)N2[C@H](c2ccc(O)cc2)[C@@]12C(=O)Nc1ccc(C#CC3=CCCCC3)cc12 | -0.17
37 | Cc1cccc([C@H]2C[C@H]3C(Br)=C[C@@]2(CO)C(=O)[C@]32CO2)c1 | 0.275
38 | COCCOC(=O)N1C(=O)[C@@]2(c3cc(C#CCCO)ccc31)[C@H](C(=O)N1CCN(c3ncccn3)CC1)[C@H]1C(=O)O[C@H](c3ccccc3)[C@H](c3ccccc3)N1[C@@H]2c1ccc(OCCO)cc1 | 0.832
39 | COC(=O)[C@H](Cc1ccccc1)N1CC(C)(OC)O[C@@H](Cc2ccccc2)[C@H]1/C=C/C1CC1 (stereo not given in full) | -0.205
40 | CCOC(=O)C1=CCC(c2ccncc2)N(S(=O)(=O)c2ccc(C)cc2)C1 (stereo not given) | 0.981
41 | COC(=O)[C@@]1(Cc2ccc(F)cc2)[C@H]2c3cc(C(=O)N4CCCC4)n(Cc4ccc(C(F)(F)F)nc4)c3C[C@H]2CN1C(=O)c1ccccc1 | 2.25
42 | COCCOC(=O)N1C(=O)[C@@]2(c3cc(C#CCNC(N)=O)ccc31)[C@H](c1ccccc1OCCO)N1[C@H](c3ccccc3)[C@H](c3ccccc3)OC(=O)[C@H]1[C@@H]2C(=O)N1CCCCCCC1 | 1.29
43 | CCCCC(=C=CC[C@@H](O)c1ccccc1OCCO)C[C@@H](O)c1ccccn1 | -0.0288
44 | O=C(NCC(F)(F)F)[C@@H]1c2ccccc2C(=O)N(Cc2cc(C(F)(F)F)cc(C(F)(F)F)c2)[C@H]1c1ccc(CO)cc1 | -0.192
45 | CC(CO)N1C(=O)[C@@H]2[C@H]3C(=O)OCC=C[C@H]3OC23C=CCN(c2ccc4ccccc4c2)C(=O)[C@@H]13 (stereo not given in full) | -0.946
